RGS12 GoLoco inh-1 = blocks human Gai1 binding to RGS12 GoLoco peptide, red readout | 0.44% of 230,000 active | Gai1:RGS12 GoLoco peptide FP, rhodamine, 10 min | P63096 | Potency, µM (titrated, usually from 61.6 µM), inactives show at the highest dose activity, negative = inhibition, most hits filed as inhibitors; active = well fitted inhibition curve with a large enough effect, not every such curve was filed as active; inactive = no such curve, though single readings can be large or run the other way; note: potency is the fitted concentration of half-maximal effect; % is set by controls: 0 for no effect and ±100 for the full control effect; nearly all actives have a fitted effect of over 30% in size
BLM helicase inh = blocks DNA unwinding by human BLM helicase. P54132. recombinant BLM DNA unwinding, fluorescence dequenching. Potency, µM (doses to about 56.1 µM), without a hit: at the top dose activity change, negative = inhibition, hits mostly inhibitors. 0.2% of 350,000 active. AID 2528;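 note: potency is the fitted concentration of half-maximal effect; plate controls were vehicle for no effect and no enzyme for full effect; nearly all actives have a fitted effect of over 35% in size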
RECQ1 helicase = blocks DNA unwinding by human RECQ1. 0.54% of 240,000 active. Potency, µM (doses to about 57.3 µM), without a hit: top-dose activity, negative = inhibition, hits mostly inhibitors. AID 2549. P46063. RECQ1 DNA unwinding, red fluorescence kinetic read;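 note: potency is the fitted concentration of half-maximal effect; plate controls were vehicle for no effect and no enzyme for full effect; nearly all actives have a fitted effect of over 30% in size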
Target sequence (P46063 whole entry, looked up): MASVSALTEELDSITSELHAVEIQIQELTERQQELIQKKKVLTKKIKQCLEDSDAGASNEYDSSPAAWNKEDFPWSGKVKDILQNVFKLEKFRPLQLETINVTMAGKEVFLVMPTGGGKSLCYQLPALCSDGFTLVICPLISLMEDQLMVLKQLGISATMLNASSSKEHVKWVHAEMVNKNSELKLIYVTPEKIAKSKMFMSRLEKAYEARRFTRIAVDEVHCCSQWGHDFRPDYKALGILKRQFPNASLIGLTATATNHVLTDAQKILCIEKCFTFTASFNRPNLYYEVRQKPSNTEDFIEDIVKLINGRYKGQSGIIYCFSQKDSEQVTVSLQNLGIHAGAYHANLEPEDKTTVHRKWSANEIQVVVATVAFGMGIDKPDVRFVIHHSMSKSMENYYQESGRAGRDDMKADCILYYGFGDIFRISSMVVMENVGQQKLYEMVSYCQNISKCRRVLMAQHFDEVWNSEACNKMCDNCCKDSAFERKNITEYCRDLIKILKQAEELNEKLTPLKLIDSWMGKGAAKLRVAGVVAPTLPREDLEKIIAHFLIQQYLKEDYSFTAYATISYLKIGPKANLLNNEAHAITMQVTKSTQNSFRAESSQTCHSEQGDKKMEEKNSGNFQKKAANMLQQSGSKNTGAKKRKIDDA
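RECQ1T1 50 nM; forked duplex (20 bp + 30-nt ss tails) 200 nM, ATP 2 mM final; pH 8.0, 2 mM MgCl2, 2.5 ug/ml poly(dI-dC); 15 min compound preincubation; discontinuous kinetic read over 2 h at RT.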
APEX1 inh = inhibitors of human APE1 endonuclease. P27695. recombinant APE1, TAMRA/BHQ-2 abasic DNA cleavage fluorescence. Potency, µM (series often up to 65.8 µM), inactives show at the highest dose activity change, negative = inhibition, hits mostly inhibitors. 0.35% of 350,000 active;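 note: potency is the fitted concentration of half-maximal effect; plate controls were vehicle for no effect and reference inhibitor for full effect; nearly all actives have a fitted effect of over 55% in size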
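Activity was derived from the fluorescence gain between first and third kinetic reads (60 s intervals, ex 525/em 598 nm) after 50 nM THF-abasic TAMRA/BHQ-2 duplex was added to 0.75 nM APE1 preincubated 15 min with compound.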
TR SRC2 fluor cs = alters Texas Red total fluorescence, flagging assay interference; 0.29% of 280,000 active; AID 1479; TRb/SRC2 Texas Red total fluorescence interference; Potency, µM (series often up to 106 µM), for the others: top-dose fluorescence change, negative = quenching; active = well fitted curve in either direction with a large enough effect; inconclusive = small, poorly fitted or top-dose-only effect; note: potency is the fitted concentration of half-maximal effect; % is set by controls: 0 for no effect and ±100 for the full control effect
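Human TRb ligand-binding domain at 0.6 uM with 20 nM Texas Red SRC2 peptide in Tris buffer containing 1 uM T3 and 5% DMSO, incubated with compound 5 h at ambient temperature. Total fluorescence (555/632 nm) calculated as parallel + 2 × perpendicular.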
TRb-SRC2 inh = inhibitors of human thyroid hormone receptor beta-SRC2 interaction; TRbeta-SRC2 peptide binding, fluorescence polarization; receptor liganded with 1 µM T3; Potency, µM (top dose mostly 106 µM), for inactives: at the highest dose activity change, negative = inhibition, usual class: inhibitors; 0.065% of 280,000 active;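 note: potency is the fitted concentration of half-maximal effect; plate controls were bound peptide for no effect and peptide without receptor for full effect; nearly all actives have a fitted effect of over 50% in size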
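Compounds were added to 0.6 uM TRb ligand-binding domain and 20 nM Texas Red-labeled SRC2 peptide in Tris buffer containing 1 uM T3, incubated 5 hr at ambient temperature, then read by fluorescence polarization.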
RGS12 GoLoco inh-2 = confirmation of human RGS12 GoLoco motif inhibitors; shares compounds with RGS12 GoLoco inh-1; 50% of 110 active; Gai1/rhodamine-RGS12 GoLoco peptide fluorescence polarization; Potency, µM (series often up to 57.1 µM), for inactives: at the highest dose activity, negative = inhibition, most hits filed as inhibitors; AID 2390
* = called active by the depositor; i = inactive; u = inconclusive; x = no result given; ! = repeats disagree; [ ] = another dose, or the depositor's remark. This is a sample that favours compounds with a hit; in the whole collection about 0.9% have one here. Unless noted, calls come from the whole dose curve; as a rule, active = well fitted curve in the direction sought with a large enough effect; inconclusive = small, poorly fitted or top-dose-only effect, or another doubt; inactive = no such curve, though single readings can be large; an effect the other way counts as inactive or inconclusive.

SMILES	RGS12 GoLoco inh-1	BLM helicase inh	RECQ1 helicase	APEX1 inh	TR SRC2 fluor cs	TRb-SRC2 inh	RGS12 GoLoco inh-2
CCCCNc1ccc2c3c(cccc13)C(=O)N(CCCC)C2=O	14µM*	-7%	-9%	-7%	0%	-4%	14µM*
CCN1C(=O)[C@@H]2[C@H]3C(=CC[C@@H]2C1=O)C1(OCCCO1)[C@H]1O[C@@H]1[C@H]3O	x	-9%[12.4 µM]	-13%[11.5 µM]	-7%[12.4 µM]	0%[11.2 µM]	0%[11.2 µM]	x
CCOc1ccc(Cl)cc1/C=N/NC(=O)c1ccccc1	-1%	-4%	-2%	0%	-7%	-6%	x
CCOC(=O)c1ccc(NC(=O)Cn2c3ncccc3c(=O)n2-c2ccc(C)c(C)c2)cc1	x	-15%	x	x	1%	-4%	x
O=C(COc1ccc(Cl)cc1)N1CCN(Cc2ccc3c(c2)OCO3)CC1	22µM*!	-8%	-6%[25.9 µM]	16%	-2%	4%	9%[0.0121 µM]
Cc1cc(N2CCCC2)c(C)cc1C=O	17%	-3%	i	0%	-1%	-5%	x
Cc1n(CC(O)COC2CCCCC2)c2ccccc2[n+]1C (stereo unspecified)	7.1µM*	4%	4%	8%	-1%	-17%	16µM*
Cc1cc(C)c2c(=O)n(CC(=O)Nc3ccc(Cl)cc3)sc2n1	25µM*	-2%	-6%	-5%	-7%	-2%	u
COC(=O)c1ccc(NC(=O)CSc2ccccn2)cc1	13µM*	-3%	-5%	-10%	0%	9%	u
CCOc1ccc(NC(=O)Cn2sc3nc(C)cc(C)c3c2=O)cc1	16µM*	-1%	-6%	2%	-5%	-3%	u
Cc1ccc(NC(=O)Cn2sc3nc(C)cc(C)c3c2=O)c(Cl)c1	18µM*	2%	-7%	1%	-5%	6%	11µM*
Cn1cc(C(=O)N2CCN(c3cccc(Cl)c3)CC2)c(=O)c2cc(S(=O)(=O)N3CCCC3)ccc21	x	-2%	x	x	-1%	2%	x
Cc1ccc(NC(=O)CN(C)S(=O)(=O)c2cnc[nH]2)c(C)c1	x	-1%	x	56%	x	x	x
O=c1c(-c2ccc(Cl)cc2)nc2cnc(N3CCNCC3)nc2n1Cc1ccc(F)cc1	7%	-4%	-15%	16%	x	x	x
CCOc1ccc(N(CC(=O)N/N=C/c2ccc(OC(C)C)cc2)S(C)(=O)=O)cc1	10µM*	-9%	-3%	0%	-2%	8%	5%[0.0121 µM]
CC(=O)[C@H]1CC[C@@H]2[C@]1(C)CC=C1[C@@]23C=C[C@]2(C[C@H](O)CC[C@@]12C)[C@H](C(=O)O)[C@@H]3C(=O)O	3%[14.2 µM]	x	x	x	x	x	x
O=C(Nc1nc2ccc([N+](=O)[O-])cc2s1)c1ccco1	10%	-3%	1%	-3%	0%	1%	x
Cn1nnnc1SCC(=O)N1CCN(c2ccc(Cl)cc2)CC1	-37%	-4%	-15%	11%	0%	-5%	14µM*
CCCCN1C(=O)C(NC(=O)c2ccc(C(C)(C)C)cc2)(C(F)(F)F)C(C(=O)OC)=C1C (stereo unspecified)	x	-11%	x	x	-4%	8%	x
N#Cc1sc2nc(C3CC3)cc(-c3ccccc3)c2c1N	5%	-9%	-5%	4%	-1%	-1%	x
O=[N+]([O-])O[C@@H]1CO[C@H]2[C@@H]1OC[C@@H]2O	x	x	x	-1%	x	x	x
O=C1c2cccc3c(O)ccc(c23)C(=O)N1Cc1ccccc1	11µM*	-6%	u	-4%	2%	-3%	11µM*
CCOCc1cnc(C)nc1NCC(=O)c1c(C)n(C)c2ccc(OC)cc12	5µM*	-2%	25%	-7%	0%	3%	25µM*
O=Cc1cccn1-c1cccc([N+](=O)[O-])c1	-10%	4%	0%	4%	-3%	-6%	x
C[n+]1cc2c3c(ccc2c2ccc4cc5c(cc4c21)OCO5)OCO3	14µM*!	-2%	1%	1%	-3%	0%	25µM*

High-throughput results (PubChem)
